# Test results taken from PubChem BioAssay (Tox21).
# Results filed as inconclusive are left out. Entries that show only a call come without a potency. Calls of active or inactive are those of the source. Calls come from the whole dose curve; as a rule, active = well fitted activation curve with a large enough effect; inconclusive = small, poorly fitted or top-dose-only effect; inactive = flat fitted curve, though single readings scatter.
# Assay: qHTS assay to identify small molecule phospholipidosis (PLD) inducers (AID 1259344)
# Details: HepG2 phospholipidosis, LipidTOX Red imaging, 24 h; series mostly up to 38.3 µM
# How it was run: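 Phospholipid accumulation was scored by imaging: fixed, Hoechst-counterstained HepG2 cells stained with LipidTOX Red after 24 h compound exposure at 37 C. Read-outs were pit count and pit intensity per well or per cell, with amiodarone and DMSO controls.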
row,SMILES,Potency
1,Oc1ccc(Cl)c2c1CCC2,inactive
2,CCN1CCCC1CNC(=O)c1cc(S(=O)(=O)CC)ccc1OC (centres undefined),inactive
3,Cc1c(N)nc([C@H](CC(N)=O)NC[C@H](N)C(N)=O)nc1C(=O)N[C@H](C(=O)N[C@H](C)[C@@H](O)[C@H](C)C(=O)N[C@H](C(=O)NCCc1nc(-c2nc(C(=O)NCCCCN=C(N)N)cs2)cs1)[C@@H](C)O)[C@@H](O[C@@H]1O[C@@H](CO)[C@@H](O)[C@H](O)[C@@H]1O[C@H]1O[C@H](CO)[C@@H](O)[C@H](OC(N)=O)[C@@H]1O)c1cnc[nH]1,inactive
4,O=P(O)(O)OP(=O)(O)OP(=O)(O)O,inactive
5,NS(=O)(=O)c1cc(Cl)c(Cl)c(S(N)(=O)=O)c1,inactive
6,C=CC1=C(C(=O)O)N2C(=O)[C@@H](NC(=O)/C(=N\O)c3csc(N)n3)[C@H]2SC1 (stereo in doubt),inactive
7,COC1=C(OC)C(=O)C(C/C=C(\C)CC/C=C(\C)CC/C=C(\C)CC/C=C(\C)CC/C=C(\C)CC/C=C(\C)CC/C=C(\C)CC/C=C(\C)CC/C=C(\C)CCC=C(C)C)=C(C)C1=O,inactive
8,NC(=O)[C@@H]1CCCN1C(=O)[C@H](Cc1cnc[nH]1)NC(=O)[C@@H]1CCC(=O)N1,inactive
9,CO[C@H]1C[C@H](O[C@H]2[C@H](C)[C@@H](O[C@@H]3O[C@H](C)C[C@H](N(C)C)[C@H]3O)[C@@H](C)C[C@]3(CO3)C(=O)[C@H](C)[C@@H](O)[C@@H](C)[C@@H](C)OC(=O)[C@@H]2C)O[C@@H](C)[C@@H]1O,inactive
10,CC(=O)Nc1ccc(OC(C)=O)cc1,inactive
11,CO/N=C(\C(=O)N[C@@H]1C(=O)N2C(C(=O)[O-])=C(C[n+]3ccc(N)n3CCO)CS[C@H]12)c1csc(N)n1,inactive
12,O=C(O)/C=C/C(O)c1ccc(Cl)cc1 (centres undefined),inactive
13,NC(N)=NCc1cccc(I)c1,inactive
14,COc1c(O)cc2c(c1O)[C@@H]1O[C@H](CO)[C@@H](O)[C@H](O)[C@H]1OC2=O,inactive
15,NC[C@@H]1CC[C@@H](N)[C@@H](O[C@H]2[C@H](O)[C@@H](O[C@H]3O[C@H](CO)[C@@H](O)[C@H](N)[C@H]3O)[C@H](N)C[C@@H]2N)O1,inactive
16,CSCCC(N)C(=O)O (centres undefined),inactive
17,COc1cc2c(cc1OC)[C@@H](Cc1cc(OC)c(OC)c(OC)c1)[N+](C)(CCCOC(=O)CC/C=C/CCC(=O)OCCC[N+]1(C)CCc3cc(OC)c(OC)cc3[C@H]1Cc1cc(OC)c(OC)c(OC)c1)CC2 (some centres undefined),inactive
18,CO/N=C(\C(=O)N[C@@H]1C(=O)N2C(C(=O)O)=C(CSc3nc(C)c(CC(=O)O)s3)CS[C@H]12)c1csc(N)n1,inactive
19,C/C(=C\C(=O)OCCCCCCCCC(=O)O)C[C@@H]1OC[C@H](C[C@@H]2O[C@H]2[C@@H](C)[C@H](C)O)[C@@H](O)[C@H]1O,inactive
20,CC12CCC(C1)C(C)(C)C2=O (centres undefined),inactive

row,SMILES,Potency
1,CO/N=C(\C(=O)N[C@@H]1C(=O)N2C(C(=O)O)=C(COC(C)=O)CS[C@H]12)c1csc(N)n1 (stereo in doubt),inactive
2,CC(C)C[C@H](NC(=O)[C@@H](COC(C)(C)C)NC(=O)[C@H](Cc1ccc(O)cc1)NC(=O)[C@H](CO)NC(=O)[C@H](Cc1c[nH]c2ccccc12)NC(=O)[C@H](Cc1cnc[nH]1)NC(=O)[C@@H]1CCC(=O)N1)C(=O)N[C@@H](CCCN=C(N)N)C(=O)N1CCC[C@H]1C(=O)NNC(N)=O,inactive
3,NC(=O)CC[C@@H]1NC(=O)[C@H](Cc2ccccc2)NC(=O)[C@H](Cc2ccc(O)cc2)NC(=O)[C@@H](N)CSSC[C@@H](C(=O)N2CCC[C@H]2C(=O)N[C@@H](CCCN=C(N)N)C(=O)NCC(N)=O)NC(=O)[C@H](CC(N)=O)NC1=O,inactive
4,CCC(O)c1ccccc1 (centres undefined),inactive
5,CCOc1ccc(S(=O)(=O)O)c2cccnc12,inactive
6,O=C1c2ccccc2C(=O)C1c1ccc(F)cc1,inactive
7,CCN1\C(=C/C=C/C=C/c2sc3ccccc3[n+]2CC)Sc2ccccc21,inactive
8,Cc1cc(CC(C)CC(C)(C)C)n(O)c(=O)c1 (centres undefined) (tested in a mixture with another compound),inactive
9,c1ccc(-n2cnnn2)cc1,inactive
10,CNC(=O)OCc1cccc(COC(=O)NC)n1,inactive
11,CN[C@@H]1[C@@H](O[C@H]2O[C@H](CO)[C@@H](N)[C@H](O)[C@H]2O)O[C@H]2C[C@@H](N)[C@@H](O[C@H]3[C@H](O)[C@@H](O)[C@H](N)C[C@@H]3N)O[C@@H]2[C@@H]1O,inactive
12,O=C1CCC(c2ccccc2)(C2CCN(Cc3ccccc3)CC2)C(=O)N1 (centres undefined),inactive
13,CCN(CC)C(=O)[C@]1(c2ccccc2)C[C@@H]1CN,inactive
14,C=C1[C@H](CO)[C@@H](O)C[C@@H]1n1cnc2c(=O)[nH]c(N)nc21,inactive
15,CCCCN(CCCC)C(=S)[S-].CCCCN(CCCC)C(=S)[S-].[Zn+2],inactive
16,CN1C(C(=O)Nc2ccccn2)C(=O)c2sc(Cl)cc2S1(=O)=O (centres undefined),inactive
17,CN(C)CCc1c[nH]c2ccc(Cn3cncn3)cc12,inactive
18,COC(=O)[C@H]1[C@H]2C[C@H]3c4[nH]c5ccccc5c4CCN3C[C@H]2CC[C@@H]1O,inactive
19,CCc1ncnc2cc(OC)c(OC)cc12,inactive
